About 83,000 compounds went through this panel and 20% of them were active in at least one assay; those are over-represented in the sample as a whole.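 Assay: single dose, 48 h. Readout: percent growth (0 = no net growth; negative = cell death). Active: <10.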 Values without a mark were called inactive. Activity calls are given as the source filed them.
Columns and labels:
Assay in all cases: NCI-60 one-dose screen, 48 h (100 = growth as untreated, 0 = no growth, -100 = all killed)
Conditions in all cases: 10 µM unless noted
[1] = system: DU-145 prostate
[2] = system: K-562 leukemia
[3] = system: MALME-3M melanoma
[4] = system: MDA-MB-231 breast
[5] = system: RXF 393 renal
[6] = system: SF-268 CNS
[7] = system: SF-295 CNS
[8] = system: UACC-257 melanoma
[9] = system: M14 melanoma
[10] = system: HCT-15 colon
[11] = system: HT29 colon
[12] = system: SNB-75 CNS
[13] = system: SNB-19 CNS
[14] = system: U251 CNS
[15] = system: PC-3 prostate
[16] = system: SK-MEL-5 melanoma
[17] = system: UACC-62 melanoma
[18] = system: LOX IMVI melanoma
[19] = system: SK-MEL-28 melanoma

Structure (SMILES)	growth [1]	growth [2]	growth [3]	growth [4]	growth [5]	growth [6]	growth [7]	growth [8]	growth [9]	growth [10]	growth [11]	growth [12]	growth [13]	growth [14]	growth [15]	growth [16]	growth [17]	growth [18]	growth [19]
Cn1cc(-c2csc(-c3cn(C)c4ncccc34)n2)c2ccccc21	28%	14.8%	48.3%	52.2%	19.9%	50.6%	9.79% (active)	61.1%	12.2%	26.5%	6.11% (active)	-4.48% (active)	42.4%	25.1%	35.7%	32.6%	47%	36.8%	61.4%
COc1cc(-c2c3sc(=O)[nH]c3nc3c2c(=O)[nH]n3C(C)C)cc2c1OCO2	119%	97.6%	121%	101%	94.5%	115%	83.5%	99.2%	114%	101%	103%	85.2%	107%	103%	117%	96.9%	105%	–	99.2%
CN(C)CCCC(=O)Nc1ccc(Cn2nnc3c2C(=O)c2nnn(Cc4ccc(NC(=O)CCCN(C)C)cc4)c2C3=O)cc1	86%	70.1%	-33.4% (active)	3.74% (active)	90.8%	80.6%	77.8%	47.9%	85.8%	94.5%	10.5%	-94.9% (active)	82.7%	90.2%	88.1%	50.3%	75.7%	6.92% (active)	56.5%
O=C(C[C@@H](C(=O)NCc1cccc(C(F)(F)F)c1)N1C(=O)[C@@H](N2C(=O)OC[C@@H]2c2ccccc2)[C@H]1/C=C/c1ccccc1)NC1CCN(Cc2ccccc2)CC1	67.2%	-51% (active)	-17.1% (active)	64.3%	74.4%	57.9%	102%	77.4%	83.2%	61.1%	2.51% (active)	71.7%	84.6%	70.9%	54.4%	43.1%	73.3%	23.9%	81.5%
CC(C)(C)c1nn(-c2ccccc2)c2c1CC1(CN2Cc2ccc3c(c2)OCO3)C(=O)c2ccccc2C1=O	112%	89.8%	148%	94.6%	93%	111%	106%	104%	120%	105%	103%	120%	111%	105%	91.8%	99.2%	92.3%	103%	116%
COc1ccc(-c2c(C)noc2-c2ccc(O)cc2O)cc1	64.4%	39.6%	103%	108%	90.7%	82%	97.6%	111%	103%	68.8%	102%	90.9%	104%	93.8%	71.8%	80.4%	90.7%	–	105%
CC[n+]1ccc2c(c1)C(=O)c1nccc3c1c-2nc1ccccc13	-10.9% (active)	20%	-85.5% (active)	-8.92% (active)	-2.9% (active)	-16.4% (active)	-27.6% (active)	-8.02% (active)	-16.3% (active)	48.5%	10%	-75.2% (active)	-70.5% (active)	-60% (active)	3.26% (active)	-28.3% (active)	-57.7% (active)	-3.96% (active)	1.07% (active)
CN1CCOCCOCCOc2ccccc2NC(=O)c2nc(cnc2N)-c2ccc(cc2)S1(=O)=O	31.1%	15.9%	55.7%	66.3%	29.9%	63.3%	57.7%	-34.6% (active)	26.9%	1.6% (active)	9.23% (active)	52.1%	82.5%	54.6%	53.5%	60.5%	54.3%	30.1%	58.6%
COc1c(C2CC(=O)Nc3c2cnn3Cc2ccco2)cc2c(c1OC)OCO2 (stereo not given)	5.85% (active)	5.69% (active)	55.7%	16%	-30% (active)	34.1%	-20.6% (active)	68.4%	9.85% (active)	18.5%	11.2%	8.9% (active)	50.6%	20.4%	24.6%	3.98% (active)	35.4%	–	40.7%
Cc1ccc(S(=O)(=O)n2cc(-c3csc(-c4cn(C)c5ncccc45)n3)c3ccccc32)cc1	78.3%	26.7%	68.5%	42.6%	74.3%	74.1%	41.9%	70.8%	34.2%	35.8%	19.3%	45.8%	85%	51.9%	44.8%	39.4%	58.1%	51.2%	58.8%
CNc1nc(C)c(-c2nc(Nc3cccc(S(N)(=O)=O)c3)ncc2F)s1	10.9%	4.89% (active)	-31.4% (active)	3.09% (active)	-50% (active)	-12.7% (active)	6.78% (active)	-16.4% (active)	-3.19% (active)	1.76% (active)	0.997% (active)	-19.2% (active)	7.87% (active)	4.31% (active)	11.7%	-23.3% (active)	-48.6% (active)	0.394% (active)	-38% (active)
COc1cc(-c2cnc3nonc3n2)c(OC)c2c1OCO2	113%	49.2%	91.5%	89.4%	90.9%	99%	104%	93.6%	107%	87.5%	104%	95.7%	108%	93.5%	76.2%	96.2%	106%	–	111%
C/C(=C(/c1ccc(O)cc1)c1ccc(OCCN(C)C)cc1)c1ccccc1	98.1%	36.6%	79.9%	85.2%	69.3%	83.3%	98.1%	78.1%	65.1%	73.9%	22.1%	53.4%	96.1%	70.5%	80.3%	75.1%	36.8%	82.8%	45.3%
O=C(CO[N+](=O)[O-])Nc1ccc(C(=O)/C=C/c2ccc3c(c2)OCO3)cc1	96.7%	59.1%	116%	87.4%	107%	82.4%	74.6%	92.9%	81.8%	76.7%	30.1%	86.3%	104%	57.3%	61.4%	90.8%	96%	21.5%	104%
CCC(c1ccccc1)C(CC)c1ccc(O)c(O)c1 (stereo not given)	100%	87%	114%	109%	106%	92.1%	106%	97.3%	96.9%	91.2%	104%	86.4%	116%	96.6%	92.7%	88.3%	81.5%	87.9%	95.4%
CCOC(=O)c1c2c(n3ccc(NC(=O)CCN(CC)CC)cc13)C(=O)c1ncccc1C2=O	66.5%	49.7%	76.9%	42.4%	67.2%	41.9%	38%	57.3%	49.7%	50.3%	38.4%	33%	53.3%	53.2%	61.1%	45.1%	50.8%	10.3%	88.8%

Source: PubChem BioAssay (NCI)
